Mito fusion yeast = qHTS Assay for Small Molecule Inhibitors of Mitochondrial Division or Activators of Mitochondrial Fusion | 320,000 compounds, 0.23% hits | Potency, µM (titrated, usually from 46.1 µM), without a hit: at the highest dose growth rescue (activation), most hits filed as activators | S. cerevisiae fusion-defective mutant growth rescue, CellTiterGlo 48 h | AID 485298, 2010; also: % of control where 0% means no effect; nearly all actives have a fitted effect of over 45% in size
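S. cerevisiae fusion-defective temperature-sensitive mutants (e.g. fzo1-1, mgm1-5) grown 48 h at 37C in YPEG (ethanol/glycerol non-fermentable) medium with 23 nl compound per well; growth rescue read as CellTiterGlo luminescence.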
aSyn yeast inh = qHTS of alpha-syn Inhibitors; Yeast expressing alpha-synuclein, growth rescue, BacTiter-Glo, 24 h; Potency, µM (doses to about 46.1 µM), for the others: at the top dose growth rescue (activation), most hits filed as activators; 370,000 compounds, 0.14% hits; AID 652106, 2013; also: % of control where 0% means no effect; nearly all actives have a fitted effect of over 65% in size
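Galactose-induced alpha-syn yeast (OD600=0.02, raffinose-pregrown) + pinned cpd, 24 hr, 30 deg C; growth by BacTiter-Glo luminescence. Growth restoration scores as activation.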
TDP-43 yeast inh = qHTS of TDP-43 Inhibitors. TDP-43 expressing yeast growth rescue, BacTiter-Glo, 24 h. Potency, µM (top dose mostly 46.1 µM), for the others: top-dose growth rescue (activation), actives largely listed as activators. 410,000 compounds, 1.8% hits. AID 652104, 2013; also: % of control where 0% means no effect; nearly all actives have a fitted effect of over 50% in size
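Yeast expressing TDP-43 (pregrown in raffinose, seeded at OD600=0.02 in galactose medium) exposed to compounds 24 hr at 30 deg C. Growth read by BacTiter-Glo luminescence; rescue of toxicity appears as increased signal.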
Abeta yeast res = qHTS for compounds that reverse cellular toxicity of Amyloid beta (A-beta) peptide in yeast: Primary Screen; yeast expressing A-beta42, growth rescue, OD600, 48 h; response scale: 0% DMSO, 100% iron-clioquinol control; Potency, µM (doses to about 46.1 µM), hits mostly activators; 410,000 compounds, 0.063% hits; also: nearly all actives have a fitted effect of over 55% in size
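Yeast A-beta toxicity model in growth medium with pinned compounds, 48 h at 30 C; growth read as absorbance at 600 nm. Normalized to FeCl3/clioquinol equimolar mix (positive) and DMSO (negative).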
FUS yeast rescue = qHTS for Suppressors of FUS Proteinopathy: Primary screen using FUS-linked yeast assay | S. cerevisiae FUS-expressing, growth rescue, OD600, 24 h | Potency, µM (top dose mostly 76.6 µM), most hits filed as activators | 390,000 compounds, 0.24% hits | AID 1347120, 2019;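 also: plate controls were DMSO vehicle for no effect and reference control for full effect; nearly all actives have a fitted effect of over 55% in size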
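Yeast expressing FUS under galactose induction, OD 0.005 in 2% galactose medium; compounds in a dilution series, 24 h at 30C. Growth rescue by absorbance at 600 nm; CP55940 positive control, DMSO negative.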
Numbers without * were called inactive; i = inactive; ? = inconclusive; nt = no result given; ! = a repeat was not active. The list is not random: actives were taken first. Their share in the collection is about 2.2%. Calls follow the shape of the dose curve; as a rule, active = well fitted curve in the direction sought with a large enough effect; inconclusive = small, poorly fitted or top-dose-only effect, or another doubt; inactive = no such curve, though single readings can be large; an effect the other way counts as inactive or inconclusive. Potency is read from the fitted curve at half-maximal effect.

SMILES	Mito fusion yeast	aSyn yeast inh	TDP-43 yeast inh	Abeta yeast res	FUS yeast rescue
COC(=O)c1ccc2c(C)c(C3(O)CCCCC3)[nH]c2c1	nt	0%	20µM*	i	i
CCc1nnc(NC(=O)C2Cc3ccccc3CN2S(=O)(=O)c2cccs2)s1 (stereo not given)	-4%	3%	0%	i	i
CCCCCCC1CC(CCc2nc(=S)[nH][nH]2)C(=O)O1 (stereo not given)	2%	-3%	20%	i	i
CCOC(=O)N/N=C/c1cn(CCCOc2ccccc2)c2ccccc12	14%	9%	11µM*	i	i
Oc1ccc(C=NNc2ccccn2)c(O)c1	nt	3%	17%	i	nt
Cn1c(=O)c2cc(S(=O)(=O)N3CCN(c4ccc(F)cc4)CC3)ccc2n(C)c1=O	nt	nt	nt	nt	i
Cc1ccc(C)c2nc3sc(C(=O)O)cc3cc12	8%	-71%	14µM*	i	i
O=C(Cn1nnc(-c2ccncc2)n1)Nc1ccc(Cl)cc1	nt	nt	nt	nt	i
CCOC(=O)c1ccc(NC(=S)N(CCN(C)C)C(C)c2ccncc2)cc1 (stereo not given)	4%	28µM*	23%	i	i
O=C(O)c1ccc(Oc2nc3ccccc3s2)cc1	nt	?	13µM*	i	nt
COC(=O)c1cc(Cl)cc2c(C)c(C3(O)CCCCC3)[nH]c12	0%	?	35µM*	i	i
CC(NC(=O)COC(=O)C1CCN(c2ccc(C(F)(F)F)cn2)CC1)c1ccccc1 (stereo not given)	nt	27%	-4%	i	i
COC(=O)[C@@]12CCCCN1[C@H](c1ccc(-c3ccc(F)cc3)c(OC)c1)[C@H]1C(=O)N(C)C(=O)[C@H]12	nt	5%	14%	i	i
Cc1ccc(Cl)cc1N1CCN(Cc2nc3c(c(=O)[nH]c(=O)n3C)n2Cc2ccccc2F)CC1	19%	-1%	11µM*	i	i
COc1ccc(Cn2nnnc2C(c2ccccn2)N2CCN(c3ccc(O)cc3)CC2)cc1 (stereo not given)	nt	2%	nt	nt	nt
Cc1ccc(SCc2nc(-c3cccnc3)no2)cc1	0%	5%	18µM*	i	i
CC1Nc2ncnc(N3CCc4ccccc4C3)c2N(Cc2ccc(Br)cc2)C1=O (stereo not given)	6%	?	11µM*	i	?
Cc1ccc(S(=O)(=O)N2CCN(C(=O)COC(=O)COc3ccc(Cl)cc3)CC2)c(C)c1	nt	-17%	-8%	i	i
CN(Cc1ccccc1)C(=O)c1oc(=O)c2ccccc2c1-c1ccccc1	?	5%	14µM*	i	nt
CC(C)(C)c1ccc(/C=C/C(=O)Nc2ccc(S(N)(=O)=O)cc2)cc1	nt	-6%	3%	i	i
CCOC(=O)CC[C@@H]1CC[C@]2(CCCN(Cc3ccc(Cl)cc3)C2)O1	nt	nt	nt	nt	i
Cc1ccc(-n2nnnc2CNC(=O)c2cc(C(F)(F)F)cc(C(F)(F)F)c2)cc1C	nt	nt	10%	i	i
Clc1cccc(NCc2nnc(SCc3ccccc3Cl)o2)c1	?	20µM*	13µM*	i	nt
COc1cc2ncc(S(=O)(=O)c3ccccc3)c(N3CCC4(CC3)OCCO4)c2cc1OC	2%	0%	?	i	i
CCOC(=O)n1c(=O)n(Cc2ccccc2Cl)c2ccccc21	4%	11%	7%	i	i
Cn1c(=O)c2c(nc(SCc3ccccc3F)n2C)n(C)c1=O	1%	3%	5%	i	i
CCc1cccc(C)c1NC(=O)c1cnn(-c2ccc(OC)cc2)c1C1CCN(C(=O)OC(C)(C)C)CC1	nt	nt	6%	i	22µM*
CS(=O)(=O)c1ccc(Nc2nc(C(N)Cc3ccc(Cl)cc3)cs2)cc1 (stereo not given)	nt	-2%	1%	i	i
Clc1ccc(OCCn2cnc(Cl)c2Cl)cc1	-5%	20%	11µM*	?	i
COc1ccc(C=NN=C2c3ccccc3-c3ccccc32)cc1O	nt	1%	18µM*	i	nt
